Assay outcomes as filed in PubChem.
Sampled rows, rich in hits. Any-hit rate of the full collection: about 7.9%.
LASV entry inh: inhibitors of Lassa virus binding or cell entry; 300,000 compounds, 1.2% hits; Lassa virus pseudotype entry inhibition, cell reporter; Potency, µM (top dose mostly 37.9 µM), hits mostly inhibitors; calls by dose curve; tested in HEK293 cells; also: nearly all actives have a fitted effect of over 50% in size
HCV inhibitor: blocks hepatitis C virus | Huh7.5.1 HCVcc-Cre infection, luciferase reporter, 44 h | AID 651820 | Potency, µM (top dose mostly 41.8 µM), actives largely listed as inhibitors | 340,000 compounds, 3.4% hits; active = well fitted inhibition curve with a large enough effect; inconclusive = small, poorly fitted or top-dose-only effect, or another doubt; inactive = no such curve, though single readings can be large or run the other way
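Infectious HCVcc-Cre (~0.5 moi) was added to cells just after compound, with cells seeded 4 h earlier at 1,000 per well. Luciferase activity after 44 h culture reported infection; substrate was incubated 15 min at room temperature before reading.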
Marburg entry inh: blocks Marburg virus binding to or entry into cells; Marburg virus pseudotyped entry inhibition, cell reporter; Potency, µM (doses to about 37.8 µM), usual class: inhibitors; 300,000 compounds, 1.8% hits; calls by dose curve; tested in HEK293 cells
HCMV antiviral: blocks human cytomegalovirus replication; HFF cells, HCMV-luciferase reporter, 72 h; hits give low values; activity change, negative = inhibition, % at 57.5 µM; 410,000 compounds, 4.5% hits; in the data active = activity change below about -60%; inconclusive = no clear call, values can overlap the other calls; inactive = above about -39%
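Human foreskin fibroblasts infected with luciferase-reporter HCMV at MOI 1 PFU/cell, compounds at two doses. Luciferase measured 72 h post infection; normalized to buffer-only basal and Salinomycin (10uM) controls.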
FMDV inh: antivirals against foot and mouth disease virus. FMDV antiviral cell-based qHTS. Potency, µM (titrated, usually from 57.9 µM), hits mostly inhibitors. 410,000 compounds, 1.2% hits; calls by dose curve; tested in HEK293T cells; also: read-out not given here; nearly all actives have a fitted effect of over 45% in size
Each line names hits and unclear results; the compound was inactive in the other large screens; ! = a repeat was not active.

Cc1noc(C)c1S(=O)(=O)N(CC(=O)NCc1ccccc1Cl)c1ccc(C(C)C)cc1	HCMV antiviral -62 (no result: HCV inhibitor)
Cc1ccc(CNC(=O)c2cc3cc(C)ccc3n2C)cc1	LASV entry inh inconclusive, Marburg entry inh inconclusive, HCMV antiviral inconclusive (no result: HCV inhibitor)
Cc1ccc(NC(=O)Cc2ccccc2Cl)cc1S(=O)(=O)N(C)C	LASV entry inh inconclusive, HCV inhibitor inconclusive, Marburg entry inh inconclusive
Cc1c(C(=O)Nc2ccc(Oc3ccccc3)cc2)sc2nc3n(c(=O)c12)CCC3	LASV entry inh inconclusive, HCV inhibitor 6.3µM, Marburg entry inh inconclusive, FMDV inh inconclusive
O=C1[C@@H]2[C@H](C(=O)N1C[C@@H](COCc1ccccc1)Oc1cccc3c1S(=O)(=O)N(CCc1ccc(F)cc1)C[C@H](COCc1ccccc1)O3)[C@@H]1C=C[C@H]2C1	none (no result: LASV entry inh, HCV inhibitor, Marburg entry inh, FMDV inh)
Cc1ccc(S(=O)(=O)C(CNS(=O)(=O)c2cc(F)ccc2F)c2cccs2)cc1 (stereo not given)	HCMV antiviral inconclusive (no result: HCV inhibitor, Marburg entry inh)
CCOC(=O)C1=CN(Cc2cccc(F)c2)S(=O)(=O)N(CC)C1c1cccc(OC)c1 (stereo not given)	none (no result: LASV entry inh, Marburg entry inh)
CCOC(=O)C1=CN(Cc2cccc(F)c2)S(=O)(=O)N(CC)C1c1ccc(C(F)(F)F)cc1 (stereo not given)	HCV inhibitor inconclusive (no result: LASV entry inh, Marburg entry inh)
Cc1ccc(C2=CN(CCC(=O)O)C(=O)C2)cc1	none (no result: LASV entry inh, HCV inhibitor, Marburg entry inh, FMDV inh)
COc1ccc2c(CC(=O)OCC(=O)N(C)c3c(N)n(Cc4ccccc4)c(=O)[nH]c3=O)coc2c1	HCV inhibitor inconclusive
O=C(COc1ccc(Cl)cc1)Nc1nc(-c2ccncc2)cs1	none
O=C(CSc1nc2ccccc2o1)Nc1nc2ccccc2s1	LASV entry inh inconclusive
CCn1c2ccccc2c2cc(NC(=O)CSc3nnc(-c4ccc(OC)c(OC)c4)n3N)ccc21	Marburg entry inh inconclusive
CCOC(=O)c1c(C)nc2sc(C(=O)Nc3ccc(C(C)=O)cc3)c(N)c2c1-c1ccc(OC)cc1	LASV entry inh inconclusive, HCV inhibitor inconclusive, Marburg entry inh 2.8µM, FMDV inh inconclusive
COc1ccc(N(C(=O)/C=C/c2ccccc2)C2=CC3CCC(C2)N3C)cc1 (stereo not given)	LASV entry inh inconclusive, HCV inhibitor inconclusive, Marburg entry inh inconclusive
O=C(CSc1nc2[nH]c(=O)cc(O)c2s1)Nc1nncs1	none
COc1ccccc1-c1cc(C(=O)NCc2ccccc2)c2c(-c3ccc(C)cc3)[nH]nc2n1	none (no result: HCV inhibitor, Marburg entry inh)
CC(C)CCn1c(Sc2nc3ccccc3s2)nc2c1c(=O)[nH]c(=O)n2C	LASV entry inh inconclusive, Marburg entry inh inconclusive, FMDV inh 32µM
O=C(N/N=C/c1sc(N2CCOCC2)nc1-c1ccccc1)c1cccc(S(=O)(=O)N2CCOCC2)c1	HCV inhibitor inconclusive, HCMV antiviral -100 (no result: LASV entry inh, Marburg entry inh)
CCc1ccc(NC(=O)CSc2nc(NS(=O)(=O)c3ccccc3)cc(=O)[nH]2)cc1	LASV entry inh inconclusive, HCV inhibitor inconclusive, Marburg entry inh 3.16µM
Cc1c(C(=O)NCC(C)(C)N2CCOCC2)cnn1-c1ncc2c(n1)-c1ccccc1CC2	none (no result: LASV entry inh, HCV inhibitor, Marburg entry inh, HCMV antiviral)
CCOC(=O)c1ccc(N2C(=O)c3n[nH]c(-c4cccs4)c3C2c2ccc(CC)cc2)cc1 (stereo not given)	LASV entry inh inconclusive, Marburg entry inh inconclusive, HCMV antiviral -99, FMDV inh inconclusive (no result: HCV inhibitor)
CC1=C(C(N)=O)C(c2cccs2)n2ncnc2N1 (stereo not given)	LASV entry inh inconclusive, Marburg entry inh inconclusive
NC(=O)c1cc2c3ccccc3ccn2c1-c1ccccc1	HCMV antiviral -99.0 (no result: LASV entry inh, Marburg entry inh)
O=C(/C=C/c1ccc(O)c(O)c1)O[C@@H]1C[C@](O)(C(=O)O)C[C@@H](O)[C@H]1O	HCV inhibitor inconclusive, HCMV antiviral -60! (no result: LASV entry inh, Marburg entry inh)
COc1ccc(CCNC(=O)c2cc3c(=O)n4ccccc4nc3n(Cc3ccco3)c2=N)cc1OC	HCV inhibitor 2.2µM, HCMV antiviral inconclusive (no result: LASV entry inh, Marburg entry inh)
Fc1ccc(Nc2nc(N3CCOCC3)nc(N3CCOCC3)n2)cc1	LASV entry inh inconclusive, Marburg entry inh 7.08µM
C[C@@H]1CN([C@H](C)CO)C(=O)c2cc(NC(=O)Nc3ccc(C(F)(F)F)cc3)ccc2O[C@H]1CN(C)S(=O)(=O)c1ccc(Cl)cc1	HCV inhibitor inconclusive, HCMV antiviral -76 (no result: LASV entry inh, Marburg entry inh)
Cc1cccn2c(CNCC3(c4ccccc4)CCCC3)c(C(=O)N3CCOCC3)nc12	LASV entry inh inconclusive, Marburg entry inh 8.9µM, HCMV antiviral -101
O=C(NC(=S)N1CCN(C/C=C/c2ccccc2)CC1)c1ccc(Cl)nc1	none (no result: LASV entry inh, Marburg entry inh)
COC(=O)c1ccc(S(=O)(=O)NCCSc2nnc3c4ccccc4n(C)c3n2)cc1	HCV inhibitor 10µM, Marburg entry inh inconclusive
COc1ccc2c(c1)OC(C)CN(CCNC(=O)c1ccc(-n3cccn3)cc1)C2 (stereo not given)	none (no result: LASV entry inh, HCV inhibitor, Marburg entry inh, HCMV antiviral)
O=C(CCCn1c(=O)[nH]c2ccsc2c1=O)N1CCN(c2cccc(C(F)(F)F)c2)CC1	HCMV antiviral -105, FMDV inh inconclusive (no result: HCV inhibitor)
O=C(NS(=O)(=O)Nc1ccc(Cl)cc1)c1c[nH]c2ccccc12	none (no result: LASV entry inh, Marburg entry inh)
O=C(OCc1ccccc1)N(CCCCN(CCCNCc1ccccc1)C(=O)OCc1ccccc1)CCCNCc1ccccc1	LASV entry inh inconclusive, HCV inhibitor 10µM, Marburg entry inh inconclusive, HCMV antiviral -97, FMDV inh inconclusive
C=CC[C@@H](CC(=O)N(CCO)Cc1ccccc1)C(=O)NCCOC(=O)[C@@H](CC=C)Cc1ccc(F)cc1	HCV inhibitor inconclusive, FMDV inh inconclusive (no result: LASV entry inh, Marburg entry inh)
COc1ccc(NC(=O)CN2C(=O)C3(SCC(=O)N3c3cccc(OC)c3)c3ccccc32)cc1 (stereo not given)	none (no result: HCV inhibitor, Marburg entry inh)
O=C(C1CC1)N1CCc2cc(S(=O)(=O)N3CCN(c4ccccc4)CC3)ccc21	HCV inhibitor inconclusive (no result: LASV entry inh, Marburg entry inh)
Cc1noc(C)c1NC(=O)Nc1ccc2c(c1)CC(=O)N([C@H](C)CO)C[C@@H](C)[C@H](CN(C)CC1CCCCC1)O2	none (no result: LASV entry inh, Marburg entry inh)
COc1ccc(-c2csc3ncnc(N4CCN(S(=O)(=O)c5cccs5)CC4)c23)cc1	LASV entry inh inconclusive, HCV inhibitor 8.9µM, Marburg entry inh inconclusive, HCMV antiviral -71
Cc1cc(C)c2nc(SC(C)C#N)cc(C)c2c1 (stereo not given)	HCV inhibitor 10µM
Cc1nc(NCc2cnn(C)c2)sc1-c1ccn(-c2cccc(F)c2)n1	none (no result: LASV entry inh, HCV inhibitor, Marburg entry inh, HCMV antiviral)
CCSc1nnc(NC(=O)C(C(F)(F)F)C(F)(F)F)s1	none
COc1cccc(C(=O)NCC(c2ccc(N(C)C)cc2)N2CCCC2)c1OC (stereo not given)	none (no result: HCV inhibitor, Marburg entry inh)
COC(=O)Cc1ccc(NC(=S)N2CCN(CCO)CC2)cc1	none
COc1cccc(-c2cc(C(=O)Nc3cc(C)n(Cc4ccc(Cl)cc4)n3)no2)c1	HCV inhibitor 6.3µM, Marburg entry inh inconclusive, HCMV antiviral -80, FMDV inh inconclusive
COc1cc(OC)c2c(-c3cccc(-c4ccc(OC)c(F)c4)c3)cc(=O)oc2c1	HCV inhibitor inconclusive, HCMV antiviral -68 (no result: LASV entry inh, Marburg entry inh)
CCc1cc(=O)oc2cc3oc(C)c(C)c3cc12	LASV entry inh inconclusive, HCV inhibitor inconclusive
Cc1cccc(Nc2nnc(SC3CCOC3=O)s2)c1C (stereo not given)	Marburg entry inh inconclusive, HCMV antiviral -80.6
CCOc1ccc(-c2nc(C#N)c(N3CCN(C)CC3)o2)cc1	LASV entry inh inconclusive, HCV inhibitor inconclusive, HCMV antiviral -61
CCN(CC)S(=O)(=O)c1ccc(C(=O)Nc2cccc(C)c2)cc1	LASV entry inh inconclusive, HCV inhibitor inconclusive (no result: FMDV inh)
O=C(OCCOc1ccccc1)c1cccc(S(=O)(=O)N2CCOCC2)c1	none
